Inconclusive results are not listed. Calls of active or inactive are those of the source. Calls follow the shape of the dose curve; as a rule, active = well fitted curve in the direction sought with a large enough effect; inconclusive = small, poorly fitted or top-dose-only effect, or another doubt; inactive = no such curve, though single readings can be large; an effect the other way counts as inactive or inconclusive.
Tests used:
[1] = molecular target: Cellular tumor antigen p53 (Homo sapiens) (UniProt P04637); assay: Primary qHTS for small molecule compounds that upregulate eGFP-tagged delta133p53alpha (in N-terminal) cells. (AID 2060322); settings: NCI-H358 eGFP-delta133p53alpha fluorescence, 24 h; activation: stronger effect = higher value;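 also: cells pre-induced with doxycycline then dosed without doxycycline; series mostly up to about 56 µM; 0% = DMSO vehicle and 100% = reference activator; nearly all actives have a fitted effect of over 75% in size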
Procedure, shortened: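 NCI-H358 cells pre-induced 24 h with 10 ng/ml doxycycline for eGFP-delta133p53alpha, plated dox-free and exposed 24 h at 37C to titrated compounds. Fixed, Hoechst-stained; gated GFP peak intensity by laser scanning cytometry, normalized to DMSO (0%) and 57.5 uM 5-azacytidine (100%).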

[2] = molecular target: Aldehyde dehydrogenase, mitochondrial (Homo sapiens) (UniProt P05091); assay: qHTS for Inhibitors of the Aldehyde Dehydrogenase Family (ALDH2) Primary screen (AID 2061308);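 also: plate controls were vehicle for no effect and reference inhibitor for full effect; nearly all actives have a fitted effect of over 55% in size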
[3] = molecular target: Retinaldehyde dehydrogenase 3 (Homo sapiens) (UniProt P47895); assay: qHTS for Inhibitors of the Aldehyde Dehydrogenase Family (ALDH1A3) Primary screen (AID 2061315);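 also: plate controls were DMSO vehicle for no effect and reference inhibitor for full effect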

Sequence of Cellular tumor antigen p53 (Homo sapiens) (P04637 whole entry, looked up): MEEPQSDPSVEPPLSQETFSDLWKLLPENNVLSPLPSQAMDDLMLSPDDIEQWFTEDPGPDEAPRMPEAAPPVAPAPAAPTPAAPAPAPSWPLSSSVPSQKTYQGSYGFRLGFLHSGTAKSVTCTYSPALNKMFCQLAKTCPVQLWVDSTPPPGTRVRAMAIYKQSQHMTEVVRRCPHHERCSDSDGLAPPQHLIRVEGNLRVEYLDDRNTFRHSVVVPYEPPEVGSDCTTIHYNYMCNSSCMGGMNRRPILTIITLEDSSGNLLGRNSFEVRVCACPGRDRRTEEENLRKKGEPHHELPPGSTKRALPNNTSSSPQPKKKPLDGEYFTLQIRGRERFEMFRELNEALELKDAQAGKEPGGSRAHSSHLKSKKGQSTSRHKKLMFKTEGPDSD

CC#C[C@@H](CC(=O)O)c1ccc(OCc2ccc(CN3CCC4(C=Cc5ccccc54)CC3)s2)cc1
inactive: activation [1] 4.46% | Potency [2] | Potency [3]

COC(=O)C1=COC(OC2OC(CO)C(O)C(O)C2O)C2C(C)CC(=O)C12O (configuration not stated)
inactive: activation [1] -4.46% | Potency [2] | Potency [3]

OC[C@H]1O[C@@H](OC[C@H]2O[C@@H](OCc3ccccc3)[C@H](O)[C@@H](O)[C@@H]2O)[C@H](O)[C@@H](O)[C@@H]1O
inactive: activation [1] -3.82% | Potency [2] | Potency [3]

C[C@]1(OC(=O)/C=C/c2ccccc2)C[C@H](O)[C@]2(O)C=CO[C@@H](O[C@@H]3O[C@H](CO)[C@@H](O)[C@H](O)[C@H]3O)C12 (some centres not stated)
inactive: activation [1] -18.3% | Potency [2] | Potency [3]

COC1CC(OC2CCC3(C)C(=CCC4C3C(OC(C)=O)C(OC(=O)/C=C/c3ccccc3)C3(C)C(C(C)O)CCC43O)C2)OC(C)C1OC1CC(OC)C(OC2OC(C)C(OC3OC(CO)C(O)C(O)C3O)C(OC)C2O)C(C)O1 (configuration not stated)
inactive: activation [1] 2.29% | activity change, negative = inhibition [2] 13.8% [at 11.2 µM] | activity change, negative = inhibition [3] 9.46% [at 11.2 µM]

O=C(O)CC1CC(c2ccccc2)=NO1 (configuration not stated)
inactive: activation [1] 16.3% | Potency [2] | Potency [3]

C[C@@H]1CCC2C(C)(C)[C@H](O)CC[C@]2(C)[C@@]12Cc1c(O)cc3c(c1O2)CN([C@@H](CCC(=O)O)C(=O)O)C3=O (some centres not stated)
inactive: activation [1] -9.16% | Potency [2] | Potency [3]

CC1(C)CCC[C@]2(C)[C@H]3CC(=O)O[C@]3(C)CC[C@@H]12
inactive: activation [1] 20.3% | Potency [2] | Potency [3]

CC(=O)OC[C@]12[C@H](OC(C)=O)[C@H](OC(=O)c3ccccc3)[C@@H]3[C@@H](OC(C)=O)[C@]1(OC3(C)C)[C@H](C)C[C@H](OC(C)=O)[C@@H]2OC(=O)c1ccccc1
inactive: activation [1] 3.05% | Potency [2] | Potency [3]

CC(C)C1NC(=O)C2CCCN2C1=O (configuration not stated)
inactive: activation [1] 8.93% | Potency [2] | Potency [3]

CCNc1nc(Nc2cc(F)c(C(=O)N3CCOCC3)cc2OC)ncc1C(F)(F)F
inactive: activation [1] 10.7% | Potency [2] | Potency [3]

O=C(O)[C@H]1CCCC[C@H]1C(=O)N1CCc2ccccc2[C@H]1CN1C(=O)c2ccccc2C1=O
inactive: activation [1] -3% | Potency [2] | Potency [3]

COC(=O)C[C@H]1C(C)(C)[C@H](OC(=O)C(C)C)C2CC3=C4CC(=O)O[C@@H](c5ccoc5)[C@]4(C)CCC3[C@@]1(C)C2=O (some centres not stated)
inactive: activation [1] 11.6% | Potency [2] | Potency [3]

C[C@H]1C(=O)N2c3ccccc3[C@@]3(O)C[C@@H]4C(=O)N[C@](C)(c5nc6ccccc6c(=O)n54)N1[C@@H]23
inactive: activation [1] -2.29% | Potency [2] | Potency [3]

C=C1C(=O)O[C@@H]2C[C@H](C)[C@@]3(O)C=C(C(C)=O)[C@]4(CC3C[C@H]12)C(=O)O[C@H]1C[C@@H](C)C(CCC(C)=O)=CC[C@H]14 (some centres not stated)
inactive: activation [1] 4.46% | Potency [2] | Potency [3]

O=C1OC(c2ccc(O)cc2)C(O)=C1Cc1ccccc1 (configuration not stated)
inactive: activation [1] -3.82% | Potency [2] | Potency [3]

CCOC(=O)[C@H](CCc1ccccc1)N[C@@H](C)C(=O)N1C2CCCCC2C[C@H]1C(=O)O (some centres not stated)
inactive: activation [1] -7% | Potency [2] | Potency [3]

NCCCC[C@H](NC(=O)[C@@H]1Cc2ccccc2CN1C(=O)CCC(=O)c1ccccc1)C(=O)NCC(c1ccccc1)c1ccccc1
inactive: activation [1] -6.33% | Potency [2] | Potency [3]

CC(C)c1ccc(CO)cc1O[C@@H]1O[C@H](CO)[C@@H](O)[C@H](O)[C@H]1O
inactive: activation [1] -11.5% | Potency [2] | Potency [3]

C[C@]1(CO)CN(c2cc(C(=O)Nc3ccc4c(c3)-c3c(c(C(N)=O)nn3-c3ccc(F)cc3)CC4)c(Cl)cn2)C[C@@]1(C)CO
inactive: activation [1] 21.4% | Potency [2] | Potency [3]

CC1CCC(=O)CC(SCC(O)C(=O)O)CCC(=O)O1 (configuration not stated)
inactive: activation [1] -26% | Potency [2] | Potency [3]

COc1ccc(C2(CNC(=O)[C@](C)(Cc3c[nH]c4ccccc34)NC(=O)Nc3ccc([N+](=O)[O-])cc3)CCCCC2)nc1
inactive: activation [1] 12.9% | Potency [2] | Potency [3]

CCC(C)C(=O)OC[C@H]1O[C@H](O[C@H]2O[C@H](CO)[C@@H](O)[C@H](O)[C@H]2O)[C@H](O)[C@@H](O)[C@@H]1O (some centres not stated)
inactive: activation [1] 1.53% | Potency [2] | Potency [3]

C/C(=C\C=C\C(C)C1CCC2(C)C3CCC4C(C)(C)C(=O)CCC45CC35CCC12C)C(=O)O (configuration not stated)
inactive: activation [1] 5.36% | Potency [2] | Potency [3]

C[C@@H]1CCC2C(C)(C)[C@H](O)CC[C@]2(C)[C@@]12Cc1c(O)cc3c(c1O2)CNC3=O (some centres not stated)
inactive: activation [1] -20.6% | Potency [2] | Potency [3]

CC1(C)CC[C@]2(C(=O)O[C@@H]3O[C@H](CO)[C@@H](O)[C@H](O)[C@H]3O)CC[C@]3(C)C(=CCC4[C@@]5(C)CC[C@H](O[C@@H]6O[C@H](C(=O)O)[C@@H](O[C@@H]7O[C@H](CO)[C@@H](O)[C@H](O)[C@H]7O)[C@H](O)[C@H]6O[C@@H]6O[C@H](CO)[C@@H](O)[C@H](O)[C@H]6O)C(C)(C)C5CC[C@]43C)C2C1 (some centres not stated)
inactive: activation [1] -29.8% | Potency [2] | Potency [3]

O=C(Nc1ccc(Cl)cc1)C1CCCN(C(=O)c2cccc(-c3ccco3)c2)C1 (configuration not stated)
inactive: activation [1] -4.77% | Potency [2] | Potency [3]

C=C[C@]1(C)C[C@H](O)[C@H]2C(=C)C(=O)O[C@@H]2[C@H]1C(=C)CO
inactive: activation [1] 17.9% | Potency [2] | Potency [3]

O=C(O)CCc1c(C(=O)O)[nH]c2cc(Cl)cc(Cl)c12
inactive: activation [1] 3% | Potency [2] | Potency [3]

OC[C@H]1O[C@@H](n2cnc3c(NCc4ccc(O)cc4)ncnc32)[C@H](O)[C@@H]1O
inactive: activation [1] 13.7% | Potency [2] | Potency [3]

COC(=O)[C@]12C(=O)C(C)=C(O)[C@@]1(C)C(C)=CC1[C@@]34CC[C@@H](OC(C)=O)C(C)(C)C3[C@H](C[C@]12C)OC4=O (some centres not stated)
inactive: activation [1] 2.29% | Potency [2] | Potency [3]

O=C(Nc1cccc([N+](=O)[O-])c1)c1cccc(S(=O)(=O)N2CCCCCC2)c1
inactive: activation [1] 1.67% | Potency [2] | Potency [3]

COc1ccc2nc(S(=O)(=O)Cc3ncc(C)c(OC)c3C)[nH]c2c1
inactive: activation [1] 6.33% | Potency [2] | Potency [3]

CC1=C2[C@@H]([C@H](C)CC[C@H]2/C=C(\C)C(=O)O)[C@H](O)C1
inactive: activation [1] -10.7% | Potency [2] | Potency [3]

COc1ccc(/C=C/C(=O)O[C@@H]2[C@@H](OC(C)=O)[C@@H](OC(C)=O)[C@H](O[C@H]3[C@@H]4C=CO[C@@H](O[C@@H]5O[C@H](CO)[C@@H](O)[C@H](O)[C@H]5O)[C@@H]4[C@@]4(CO)O[C@@H]34)O[C@H]2C)cc1O
inactive: activation [1] -16% | Potency [2] | Potency [3]

C=C1CCC[C@]2(C)CC/C(=C(/CO)C(=O)OC)C[C@@H]12
inactive: activation [1] 18.8% | Potency [2] | Potency [3]

C[C@H]1[C@@H](O)[C@H](O)C2[C@]3(C)C([C@@H](O)[C@H]4OC(=O)[C@@H]1[C@@]24C)[C@](C)(O)C=C[C@H]3O[C@@H]1O[C@H](CO)[C@@H](O)[C@H](O)[C@H]1O (some centres not stated)
inactive: activation [1] 0.893% | Potency [2] | Potency [3]

CC(=O)c1cc(C(=O)N[C@@H](C)Cn2ccc(-c3ccc(C#N)c(Cl)c3)n2)[nH]n1
inactive: activation [1] 18.3% | Potency [2] | Potency [3]

C=C[C@H]1[C@H](O[C@@H]2O[C@H](CO)[C@@H](O)[C@H](O)[C@H]2O)OC=C2C(=O)OCC[C@]21O
inactive: activation [1] -8.04% | Potency [2] | Potency [3]

C=C1C[C@]23C[C@H]1CC[C@H]2[C@]1(C)CCC[C@@](C)(C(=O)O)[C@H]1[C@@H]3C(=O)O
inactive: activation [1] -8.04% | Potency [2] | Potency [3]

CC1(CCC(=O)O)C(=O)C=CC23CC4CC(OC4(C)C2O)C13 (configuration not stated)
inactive: activation [1] 6.87% | Potency [2] | Potency [3]

O=C(/C=C/c1ccc(O)cc1)OC1[C@H](O)CC(O)(C(=O)O)C[C@H]1O (some centres not stated)
inactive: activation [1] -0.763% | Potency [2] | Potency [3]

CC(=O)O[C@H]1C[C@@]2(C)[C@@H](CC[C@H]3[C@@]4(C)C=CC(=O)[C@@H](C)[C@@H]4[C@H](O)C(=O)[C@@]32C)/C1=C(/CCC=C(C)C)C(=O)O
inactive: activation [1] 17.6% | Potency [2] | Potency [3]

CCC(C)/C=C(C)/C=C/C1=CC2=C(Cl)C(=O)C(C)(OC(C)=O)C(=O)C2=CN1C(CCCN=C(N)N)C(=O)O (configuration not stated)
inactive: activation [1] 16% | Potency [2] | Potency [3]

C[C@@H]1O[C@@H](O[C@@H]2CO[C@@H](O[C@H]3CC[C@@]4(C)C(CC[C@]5(C)C4CC=C4[C@@H]6CC(C)(C)CC[C@]6(C(=O)O[C@@H]6O[C@H](CO)[C@@H](O)[C@H](O)[C@H]6O)CC[C@]45C)[C@]3(C)CO)[C@H](O)[C@H]2O[C@@H]2O[C@H](CO)[C@@H](O)[C@H](O)[C@H]2O)[C@H](O)[C@H](O)[C@H]1O (some centres not stated)
inactive: activation [1] -16.1% | Potency [2] | Potency [3]

C[C@]12CC/C(=N\OCC(=O)O)C=C1CC[C@@H]1[C@@H]2[C@@H](O)C[C@@]2(C)[C@H]1CC[C@]2(O)C(=O)CO
inactive: activation [1] 5.67% | Potency [2] | Potency [3]

CC(C)=C1C[C@@]2(C)C(=CC1=O)CC[C@@H](OC(=O)/C(C)=C/CO)[C@@H]2C
inactive: activation [1] 5.34% | Potency [2] | Potency [3]

CC(C)/C=C1\NC(=O)C(C(C)C)n2c1nc1c(c2=O)C=CC=CO1 (configuration not stated)
inactive: activation [1] -7.63% | Potency [2] | Potency [3]

C=C1CCC[C@]2(C)CC[C@@](O)(C(=C)C(=O)O)C[C@@H]12
inactive: activation [1] 24.1% | Potency [2] | Potency [3]

From PubChem BioAssay (NCATS)
